Experimental data reported in the supplement of paper PMC8728848.
Shown is part of a subset that was picked to be rich in the strongest signals.

Key:
Assay in all cases: glycan array binding signal (z-score within array); higher = stronger binding
Conditions in all cases: glycan notation: IUPAC condensed, linker removed; mutation: R201A
[1] = target: GlcNAc(b1-2)Man(a1-3)[GlcNAc(b1-2)Man(a1-6)]Man(b1-4)GlcNAc(b1-4)[Fuc(a1-6)]GlcNAc
In short: (§1)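 The binding signal is a Z-score computed within each array and averaged over linkers. Arrays of the same protein sequence at different concentrations or buffers were also averaged together. Data originate from 3228 arrays in the Consortium for Functional Glycomics database, kept only where the protein sequence was available.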

GlcNAc(b1-3)Fuc = target: GlcNAc(b1-3)Fuc
In short: as §1

GlcNAc(b1-3)Gal = target: GlcNAc(b1-3)Gal
In short: as §1

[2] = target: GlcNAc(b1-3)Gal(b1-4)GlcNAc
In short: as §1

[3] = target: GlcNAc(b1-3)Gal(b1-4)GlcNAc(b1-2)Man(a1-3)[GlcNAc(b1-3)Gal(b1-4)GlcNAc(b1-2)Man(a1-6)]Man(b1-4)GlcNAc(b1-4)[Fuc(a1-6)]GlcNAc
In short: as §1

[4] = target: GlcNAc(b1-4)Gal(b1-4)GlcNAc
In short: as §1

GlcNAc(b1-4)GlcNAc = target: GlcNAc(b1-4)GlcNAc
In short: as §1

[5] = target: GlcNAc(b1-4)GlcNAc(b1-4)GlcNAc
In short: as §1

GlcNAc(b1-6)GalNAc = target: GlcNAc(b1-6)GalNAc
In short: as §1

[6] = target: GlcNAc6S(b1-3)Gal(b1-4)GlcNAc
In short: as §1

[7] = target: Kdn(a2-3)Gal(b1-4)[Fuc(a1-3)]GlcNAc
In short: as §1

Man(a1-2)Man(a1-3)Man = target: Man(a1-2)Man(a1-3)Man
In short: as §1

[8] = target: Neu5Ac(a2-3)Gal(b1-3)GalNAc(b1-4)[Neu5Ac(a2-3)]Gal(b1-4)Glc
In short: as §1

[9] = target: Neu5Ac(a2-3)Gal(b1-3)GlcNAc(b1-2)[Neu5Ac(a2-3)Gal(b1-3)GlcNAc(b1-4)]Man(a1-6)[Neu5Ac(a2-3)Gal(b1-3)GlcNAc(b1-2)Man(a1-3)]Man(b1-4)GlcNAc(b1-4)GlcNAc
In short: as §1

[10] = target: Neu5Ac(a2-3)Gal(b1-3)GlcNAc6S
In short: as §1

Neu5Ac(a2-3)Gal(b1-4)Glc = target: Neu5Ac(a2-3)Gal(b1-4)Glc
In short: as §1

[11] = target: Neu5Ac(a2-3)Gal(b1-4)GlcNAc(b1-2)Man(a1-3)[Neu5Ac(a2-6)Gal(b1-4)GlcNAc(b1-2)Man(a1-6)]Man(b1-4)GlcNAc(b1-4)GlcNAc
In short: as §1

[12] = target: Neu5Ac(a2-3)Gal(b1-4)GlcNAc(b1-3)Gal(b1-4)GlcNAc
In short: as §1

[13] = target: Neu5Ac(a2-3)Gal(b1-4)[Fuc(a1-3)]GlcNAc(b1-3)Gal(b1-4)GlcNAc
In short: as §1

[14] = target: Neu5Ac(a2-6)Gal(b1-4)GlcNAc(b1-2)Man(a1-6)Man(b1-4)GlcNAc(b1-4)GlcNAc
In short: as §1

[15] = target: Neu5Ac(a2-6)Gal(b1-4)GlcNAc(b1-3)Gal(b1-4)GlcNAc(b1-3)GalNAc
In short: as §1

[16] = target: Neu5Ac(a2-6)Gal(b1-4)GlcNAc(b1-6)[Gal(b1-3)GlcNAc(b1-3)]Gal(b1-4)Glc
In short: as §1

B1: OS9 (Arabidopsis thaliana) (protein)
chain: MRGSHHHHHHGMASMTGGQQMGRDLYDDDDKSRLQIFPAHLVGTFSRNNREPKYKIEFLPEDSPFHPGDNLESMVMLDKHGNRFLCYLPKEEKATSGWTSSQQNISTVMMETQQLVKLKTPDELLQPLSEKCLFRQEGWWSYEFCHQKYVRQLHVEDENKIVQEFFLGTFDPEATAAFNQTVSDASTDASQRYHSHVYTNGTTCDLTGSPAEVEVRFVCAETRAMVTSITELSTCKYALTVQCPTLCKHPLFQLEKPVSHTIHCNAIPVEEDATRNKEEQAVDESPKMIADS
[1]
  glycan array binding signal (z-score): 0.257
GlcNAc(b1-3)Fuc
  glycan array binding signal (z-score): 0.403
GlcNAc(b1-3)Gal
  glycan array binding signal (z-score): -0.422
[2]
  glycan array binding signal (z-score): -0.104
[3]
  glycan array binding signal (z-score): 2.59
[4]
  glycan array binding signal (z-score): 0.805
GlcNAc(b1-4)GlcNAc
  glycan array binding signal (z-score): 8.22
[5]
  glycan array binding signal (z-score): 0.6
GlcNAc(b1-6)GalNAc
  glycan array binding signal (z-score): -0.498
[6]
  glycan array binding signal (z-score): -0.224
[7]
  glycan array binding signal (z-score): 0.82
Man(a1-2)Man(a1-3)Man
  glycan array binding signal (z-score): 0.874
[8]
  glycan array binding signal (z-score): -0.662
[9]
  glycan array binding signal (z-score): -1.14
[10]
  glycan array binding signal (z-score): -0.775
Neu5Ac(a2-3)Gal(b1-4)Glc
  glycan array binding signal (z-score): 2.08
[11]
  glycan array binding signal (z-score): -0.425
[12]
  glycan array binding signal (z-score): 0.1
[13]
  glycan array binding signal (z-score): 1.98
[14]
  glycan array binding signal (z-score): -0.225
[15]
  glycan array binding signal (z-score): 0.709
[16]
  glycan array binding signal (z-score): -0.933
